Source: PubChem BioAssay AID493248 (Broad Institute, 2011)
Screen size: about 2,300 compounds; about 1,400 (61%) were called active. Not shown: some 7% with an inconclusive outcome. How the calls were made is not given here. The set was probably picked from earlier hits. These entries were drawn from the full list. Potency and affinity values are given separately.

The compounds below were run against FAD-linked sulfhydryl oxidase ALR (Homo sapiens) (UniProt P55789) (assay: inhibitors of human ALR sulfhydryl oxidase, dose response, biochemical, H2O2 detection, luminescence, cherry-pick (AID 493248)). Settings: purified ALR, DTT oxidation, H2O2 HRP-luminol luminescence; at 10 µM (top of the series).
FAD-linked sulfhydryl oxidase ALR (Homo sapiens), sequence (P55789 whole entry, looked up): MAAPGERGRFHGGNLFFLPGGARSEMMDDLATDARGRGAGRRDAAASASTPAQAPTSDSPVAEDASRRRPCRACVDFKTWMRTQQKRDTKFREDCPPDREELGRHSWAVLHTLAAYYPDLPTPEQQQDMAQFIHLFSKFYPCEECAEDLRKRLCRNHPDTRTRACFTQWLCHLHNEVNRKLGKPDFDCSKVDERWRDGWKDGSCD

Compound	activity change, negative = inhibition
Cc1ccc2c(CN3CCC(C(N)=O)CC3)cc(=O)oc2c1C	-10.9%
CN(C)Cc1c(O)ccc2c3c(c(=O)oc12)CCCCC3	148%
Cn1ccnc1SCc1cn2ccccc2n1	-1.35%
O=C(c1cc(-c2ccc(O)cc2)on1)N1CCN(c2ccccc2)CC1	418%
S=c1[nH]ncn1NCc1ccc(Cl)cc1Cl	-23.3%
Cc1cc(-c2n[nH]c(=S)n2/N=C/c2cccc([N+](=O)[O-])c2)n[nH]1	-55.9%
COc1cc(/C=C2\SC(=S)N(NC(=O)c3cccnc3)C2=O)ccc1O	-97.7%
Cc1nnc(Nc2ccc3c(c2)OCO3)c2ccccc12	20.5%
Cc1csc2nc(CSc3ccc(Cl)cc3)cn12	-28.1%
c1ccc(Nc2c(-c3ccco3)nc3ccccn23)cc1	-67%
COc1ccc(-n2c(-c3ccc(OC)c(OC)c3)n[nH]c2=S)cc1	-27%
CCN1CC(c2ccccc2)C(c2ccc(Cl)cc2)=N1 (configuration not stated)	-26.4%
O=C(Nc1cccs1)Nc1ccccc1Cl	-59.6%
CN1c2ccccc2Sc2cc(N)ccc21	-71%
CN(C)c1ccc(/C=N/OC(=O)Nc2ccccc2)cc1	-22.3%
O=C(O)C1C(c2ccccc2)C(C(=O)Oc2ccc(O)cc2)C1c1ccccc1 (configuration not stated)	-97.2%
Fc1ccc(CN2C3=NCCN3c3ccccc32)cc1	-38.3%
CCCCN1C2=NC(c3ccccc3)CN2c2ccccc21 (configuration not stated)	-14%
COc1cc(NC(=O)CN2C(=O)C(c3ccccc3)=NC2(C)C)cc(OC)c1	-10%
CCN(CC)S(=O)(=O)c1ccc(NC(=O)c2c(-c3ccccc3)noc2C)cc1	-1.33%
COc1cc(/C=N\NC(=O)c2ccc(Cn3cc(Br)c([N+](=O)[O-])n3)o2)cc(OC)c1O	-36.4%
CC(C)CC1(C(=O)O)NC(c2ccccc2O)C2C(=O)N(C(C)C)C(=O)C21 (configuration not stated)	-7.77%
COc1ccc(CN2C(=O)C3C4C=CC(C4)C3C2=O)cc1 (configuration not stated)	24.9%
COc1ccc(CNc2ccccc2)cc1Br	-3.19%
COc1ccc(NCc2ccc3c(c2)OCO3)cc1Cl	-12.5%
CCN(CC)c1ccc(NC(=O)CN2C(=O)CSc3ncccc32)c(C)c1	-11.2%

Compound	activity change, negative = inhibition
Cc1cc2nc3ccc(N(C)C)cc3nc2cc1N	-98.1%
CC1C/C(=N/NC(=O)c2cccc(F)c2)c2ccc(O)cc2C1 (configuration not stated)	-63.8%
CNC(=O)CN1C(=O)c2ccccc2S1(=O)=O	14%
COc1ccc(-c2csc(Cc3nnc4n3CCCCC4)n2)cc1OC	-2.63%
CCN1CCn2c3c(c4cc(C)ccc42)CCCC31 (configuration not stated)	32.6%
Cc1cccc(NNC(=O)C(=O)NNc2cccc(C)c2)c1	-2.1%
CCc1oc2ccccc2c1C(=O)c1cc(Br)c(O)c(Br)c1	-16.5%
COC(=O)c1c(N)sc2c1CC(C)(C)OC2	0.616%
Cc1cc(C)cc(N(CC(=O)NCc2ccco2)S(=O)(=O)c2c(C)noc2C)c1	-11.1%
CCSc1nnc(NC(=O)C2CCCN(S(=O)(=O)c3cnc[nH]3)C2)s1 (configuration not stated)	4.79%
Cc1ccc(N(C)S(=O)(=O)c2cccc(C(=O)Nc3nnc(C4CC4)s3)c2)cc1	41.9%
Cc1cc(C(=O)Nc2nc3c(C)cccc3s2)c(C)o1	-29%
COc1cccc(CNc2nc3ccccc3n2CCN2CCCCC2)c1	73.7%
Cc1[nH]oc(=O)c1N=Nc1c(Cl)cccc1Cl	-48.5%
O=S(=O)(c1cccs1)n1cnc2ccccc21	-2.54%
Cc1cc(Cc2ccc(N)c(C)c2)ccc1N	12.8%
C=CCSc1nnc2c(n1)OC(c1ccco1)Nc1ccccc1-2 (configuration not stated)	-91.3%
COC(=O)c1ccn(CC(=O)NC2CCCCC2)n1	-5.32%
COc1cc(C(=S)NC2CCCCC2)ccc1O	99.8%
CSc1nnc(-c2ccncc2)n1CCCN1CCCC1=O	69.3%
Cc1cc(C(=O)CN2C(=O)CCC2=O)c(C)n1Cc1ccccc1	-73.3%
N#CCC(=O)Nc1ccc(C(=O)NCCc2c[nH]c3ccccc23)cc1	-21.6%
CS(=O)(=O)N(CC(=O)NCc1ccccn1)Cc1ccc(Cl)cc1	128%
COC(=O)[C@@H](N)Cc1ccc(O)c(O)c1	-110%
Cc1cccn2cc(CNc3ccccc3)nc12	-7.4%
CC(=O)Nc1cccc(NC(=O)c2cccc(-c3ccc(O)cc3)c2)c1	64.6%

Compound	activity change, negative = inhibition
Cc1cc(C)n2nc(C(=O)N/N=C/c3ccc(O)cc3)nc2n1	-107%
Nc1nnnn1/N=C/c1ccc(O)cc1	-84.1%
S=c1[nH]nc(C2CCCCC2)n1/N=C/c1cccs1	-12.9%
COc1cc(/C=N/N2C(=O)C3C4C=CC(CC4)C3C2=O)ccc1O (configuration not stated)	-104%
CC(=O)c1cc(CC=C(C)C)c(O)cc1O	11.5%
Cc1cccc(C(=O)Nc2onc(C)c2C#N)c1	-51.1%
O=C(Nc1nnc(-c2ccco2)o1)c1cccc(Cl)c1	-18.4%
Cc1[nH]nc(-c2ccc(O)cc2O)c1-c1nc2ccccc2s1	368%
CC(C)c1ccc(NC2CCCN(C(=O)CCN3CCCC3=O)C2)cc1 (configuration not stated)	-61%
COc1ccc(NC2CCCN(C(=O)Cn3ccc(C)n3)C2)cc1OC (configuration not stated)	108%
O=C(CCc1ccncc1)N1CCCC(Nc2ccc(F)c(F)c2)C1 (configuration not stated)	-11.3%
CC(C)N1C(=O)C2C(c3ccccc3O)NC(C)(C(=O)O)C2C1=O (configuration not stated)	4.76%
CCc1c(C(=O)NCc2cnn(C)c2)csc1C	-7.16%
Cc1cccc(CSc2nn3c(=O)c(C)nnc3s2)c1	-99.2%
Cc1nc2ccc(S(=O)(=O)NC(C(=O)Nc3nccs3)C(C)C)cc2s1 (configuration not stated)	-35.5%
COc1ccc(NC(=O)CNS(=O)(=O)c2ccc3nc(C)sc3c2)c(OC)c1	-62.8%
Cc1ccc(CNC(=O)C(NS(=O)(=O)c2ccc3nc(C)sc3c2)C(C)C)cc1 (configuration not stated)	40.5%
C/C(=N\NS(=O)(=O)c1ccc(Cl)cc1)c1ccc(O)cc1	-79.4%
Cc1cc(NC(=O)Nc2cccc(C)c2C)no1	-49%
O=C(Nc1ccccc1N1CCCC1)c1cccnc1	-34.6%
CC(=O)Nc1cccc(N=NN2CCCCC2)c1	26.8%
CC(=O)Nc1ccc(S(=O)(=O)NNC(=O)c2cccc(Cl)c2)cc1	-37.6%
Cc1cc(NC(=O)c2ccoc2C)ccc1Br	-11.3%
COc1ccc(S(=O)(=O)Nc2nc3ccccc3nc2Nc2cccc(C(=O)O)c2)cc1	-80.5%
CCc1nnc(NS(=O)(=O)c2ccc(NC(=O)OC)cc2)s1	-99.5%
